Source: PubChem (The Scripps Research Institute Molecular Screening Center)
Shown are actives, neighbours in structure and some others; about 4.5% of the full set was active somewhere.
DAX1 inh-1: blocks DAX1 repression of SF-1 activated StAR promoter. HEK293T StAR-luciferase reporter, SF-1/DAX-1 repression relief. inhibition, % at 6.8 µM. AID 652010. actives 1.1% (n = 370,000);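 active means inhibition above the mean over all tested compounds plus 3 SD, cut at about 3.6% in these data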;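 further: 0% = DAX-1 cells with DMSO and 100% = cells lacking DAX-1 with DMSO; higher inhibition means more luminescence from relief of DAX-1 repression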
hcDAF12 agonist: activators of H. contortus DAF-12 nuclear receptor. activation, % at 6.8 µM. actives 1.4% (n = 370,000). HEK293 hcDAF-12 lit1-tk-luc reporter, luminescence; 0% DMSO, 100% Δ7-dafachronic acid;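 active means activation above the mean of all tested compounds plus 3 SD, cut at about 5.5% in these data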;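 further: 100% = response to 3 µM Δ7-dafachronic acid high control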
GAA850 FXN act: activators of GAA850 frataxin (FXN) promoter. HEK293 lucGAA850 FXN promoter luciferase reporter, 24 h; percent of 10 µM SAHA response. activation, % at 6 µM. actives 0.56% (n = 360,000). AID 540364;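 active means activation above the average of all compounds screened plus 3 SD, cutoff fixed separately per campaign, cut at about 7.5% in these data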;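 further: 0% = DMSO wells and 100% = 10 µM SAHA wells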
hgDAF12 agonist: activates the H. glycines DAF-12 receptor ligand-binding domain; HEK293 GAL4-hgDAF12 UAS-luciferase reporter, agonist luminescence; normalized to butyrate control; activation, % at 6.8 µM; actives 1.8% (n = 370,000);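 active means activation above a cutoff set at the mean of all screened compounds plus 3 SD, cut at about 10% in these data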;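 further: 0% = DMSO wells and 100% = sodium butyrate wells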
ssDAF12 agonist: activates DAF-12 receptor from parasite S. stercoralis | activation, % at 6.8 µM | AID 652126 | actives 1% (n = 370,000) | HEK293 ssDAF-12/GRIP1 lit1-tk-luc reporter, luminescence; % of 3 µM dafachronic acid response;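 active means activation above the mean over all tested compounds plus 3 SD, cut at about 0.9% in these data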;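 further: 0% = DMSO-only wells and 100% = 3 µM delta7-dafachronic acid wells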
DAX1 inh-2: inhibitors of human orphan nuclear receptor DAX1 (NR0B1); P51843; HEK293 Gal4-DAX1 luciferase reporter, luminescence; inhibition, % at 6.75 µM; actives 0.99% (n = 340,000);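 active means inhibition above the mean over all tested compounds plus 3 SD, cut at about 4.2% in these data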;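 further: 0% = DAX1-transfected cells with DMSO and 100% = empty-vector control cells with DMSO; inhibition shows as a rise in luminescence from relieved DAX1 repression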
Target sequence (P51843 207-470 limits assumed): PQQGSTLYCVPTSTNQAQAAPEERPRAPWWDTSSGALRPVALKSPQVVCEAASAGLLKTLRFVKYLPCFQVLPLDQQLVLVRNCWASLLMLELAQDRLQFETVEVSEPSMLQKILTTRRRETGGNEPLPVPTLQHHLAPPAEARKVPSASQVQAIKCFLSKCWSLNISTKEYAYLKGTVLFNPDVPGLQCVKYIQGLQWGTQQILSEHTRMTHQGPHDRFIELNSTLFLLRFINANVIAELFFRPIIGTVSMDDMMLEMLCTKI
Numbers without * were called inactive; x = no result shown.

SMILES	DAX1 inh-1	hcDAF12 agonist	GAA850 FXN act	hgDAF12 agonist	ssDAF12 agonist	DAX1 inh-2
O=C(c1cc(COc2c(F)cccc2F)on1)N1C[C@H]2CC[C@H]1C2	4	4	3	11*	0	1
CCOC(=O)C1(Cc2ccccc2C)CCCN(Cc2cn(C)nc2C)C1 (stereo not drawn)	1	1	1	-3	-1	6.1*
CCc1ccc(Nc2ncc3c(n2)CC(C)(C)CC3=O)cc1	1	2	4	7	-1	7.1*
Cc1cc(Cl)c2oc(C(=O)N(C)Cc3cc(C)[nH]n3)c(C)c2c1	0	-2	3	-2	-1	1
CCN(CC)c1ccc(/C=N/NC(=O)OC(C)(C)C)cc1	2	3	4	5	1	4.9*
CC(C)[C@H](NC(=O)[C@H](C)NC(=O)OC(C)(C)C)C(=O)N1CCC2CCN(Cc3ccccc3)CC21 (stereo partly drawn)	-2	0	x	-3	-1	x
Cc1cc(NC(=O)c2cc(F)c(F)cc2Cl)no1	0	0	2	-1	-2	1
CCOC(=O)C1(Cc2ccc(OC)cc2)CCN(C(=O)c2cc3ccccc3[nH]2)CC1	1	3	5	3	0.9*	1
O=C(CCc1nc(-c2ccccc2F)no1)NCCc1ccc(F)cc1	1	1	x	-2	-1	x
Cc1ccc(NC(=O)Nc2ccccc2CC[N+](=O)[O-])cc1	0	5.8*	1	6	0	x
c1ccc(N2CCN(c3ccccc3)C2c2cccs2)cc1	0	1	-1	7	-2	7.7*
Cc1nc2ccc(F)cc2cc1C(=O)NCC1CCCO1 (stereo not drawn)	0	5.8*	4	-1	0	0
CCC(C)(C)C(=O)N1CCC(C(=O)NC2CCCc3ccccc32)CC1 (stereo not drawn)	0	-3	x	1	-1	x
O=C(O)CSCc1nc2scc(-c3ccccc3)c2c(=O)[nH]1	0	-1	1	3	-1	5.8*
CCN(CC(=O)Nc1ccc(OC)cc1)CC(=O)Nc1cccc(S(=O)(=O)N2CCOCC2)c1	-1	-1	-2	-5	-1	-1
CCC(=O)C1CCCN(C(=O)CCc2nnc(-c3ccc4c(c3)OCO4)o2)C1 (stereo not drawn)	1	3	4	4	0	0
CC1(C)CC(=O)C(C=Nc2ccccc2)=C(O)C1	0	0	2	-1	-1	1
COC(=O)c1c(-c2ccc(F)cc2)csc1NC(=O)C1CCCO1 (stereo not drawn)	3	-1	4	12*	-2	-1
Cc1cccn2c(=O)c3cc(C(=O)N4CCCC(C)C4)sc3nc12 (stereo not drawn)	1	4	5	3	1.2*	0
O=C(NNC(=O)C1CCCCC1)c1ccncc1	0	-2	1	0	-1	1
COc1ccc(-c2nc3c(Br)c(N)c(Br)cc3o2)cc1	x	x	7	x	x	1
O=C(NCC1CCCO1)c1cc2ccccc2nc1Cl (stereo not drawn)	1	0	3	0	0	4.3*
CCC[C@H]1[C@@H](NCc2cccs2)CC[C@@]23CCCN2C(=O)CCC[C@@H]13	x	-2	x	-3	-1	x
O=C(CSc1nnc(Cc2cc(=O)[nH]c(=O)[nH]2)n1-c1ccc(F)cc1)N1CCCCC1	0	-1	2	6	0	7.9*
OC(COc1cccc2ccccc12)CN1CCOCC1 (stereo not drawn)	0	0	1	-5	0	1
SMILES	DAX1 inh-1	hcDAF12 agonist	GAA850 FXN act	hgDAF12 agonist	ssDAF12 agonist	DAX1 inh-2
CCC(C)[C@H](NC(=O)[C@H](CC(C)C)NC(=O)OC(C)(C)C)C(=O)N[C@@H](Cc1ccccc1)C(=O)OC (stereo partly drawn)	0	0	x	2	-1	x
COc1ccc(NC(=O)c2ccc3ccccc3c2OC)cc1	0	0	-1	4	-1	4.4*
O=C(c1cccc(Oc2ccccc2)c1)N1CCC(Oc2cccnc2)CC1	-1	-2	x	-4	-2	x
CN1c2ccccc2Oc2nnc(N3CCN(Cc4ccccc4)CC3)cc21	0	-1	2	10*	-2	-3
COc1ccc(N(C(=O)c2ccco2)C(C(=O)NC2CCCC2)c2ccncc2)cc1 (stereo not drawn)	0	0	0	-1	0	3
CC(C)C[C@H]1COc2cccc(F)c2S(=O)(=O)N1C	0	-1	x	0	-2	x
